# Bioassay records: PubChem, Bradner/Qi Labs at DFCI
# Many of the other results were omitted from the sample, so hits are more common in it than they were.
# CBX7 inh – CBX7 inhibition, primary AlphaScreen; AlphaScreen His6-CBX7 / biotin-H3K27me3 peptide binding; hits give low values; normalised signal (fraction of DMSO) (test concentration not listed); actives 1.1% (n = 66,000); AID 1224903; in the data active = normalised signal below about 0.5
# Target sequence (O95931 whole entry, looked up): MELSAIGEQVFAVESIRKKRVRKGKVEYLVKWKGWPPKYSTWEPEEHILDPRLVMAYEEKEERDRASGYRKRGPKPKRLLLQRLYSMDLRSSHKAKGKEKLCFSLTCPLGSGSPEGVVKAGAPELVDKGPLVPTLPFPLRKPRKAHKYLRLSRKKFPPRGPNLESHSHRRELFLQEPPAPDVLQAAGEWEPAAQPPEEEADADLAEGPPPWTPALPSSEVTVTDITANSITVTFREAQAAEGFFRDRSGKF
# A number is an active result; . = inactive; ! = not active in a repeat.
SMILES,CBX7 inh
Cc1ccc(Cn2c(C(=O)NC3CCC(C)CC3)cc3sccc32)cc1 (stereo unspecified),.
Cc1ccccc1Nc1c(-c2ccccn2)nc2ccc(Br)cn12,.
COc1ccc(-c2nc(C(=O)NC(C)CCc3ccccc3)c(C)o2)cc1OC (stereo unspecified),.
COc1ccc(-c2nc(-c3ccccc3)c(-c3cccs3)[nH]2)cc1O,.
CCCCN(C)S(=O)(=O)c1ccc(C(=O)Nc2nnc(-c3ccccc3Cl)o2)cc1,.
Cc1c(C)n(CC(O)CNc2ccccc2)c2ccccc12 (stereo unspecified),0.253
O=C(Nc1nnc(C2CC2)o1)c1ccc(S(=O)(=O)N2CCCC2)cc1,0.45
Cc1nc(C)c(C(=O)Nc2ccc(Cl)cc2)s1,.
COCCN(CCOC)S(=O)(=O)c1ccc(C(=O)Nc2nc(-c3ccncc3)cs2)cc1,.
Cc1ccc(-n2nc(C)c3c(C)c(CCC(=O)NCCCc4ccccc4)c(C)nc32)cc1,.
COc1ccccc1-c1nc(-c2cccnc2)no1,.
Cc1nnc(NC(=O)c2ccc(S(=O)(=O)N(C)Cc3ccccc3)cc2)o1,0.0081
Cc1nc2cc(NCc3ccc(C(C)C)cc3)ccc2n1C,.
CNC(=O)C1CCCN(c2nnc(-n3cccc3)s2)C1 (stereo unspecified),.
COc1ccc(OC)c(-c2nc(-c3ccccc3)c(-c3ccccc3)[nH]2)c1,0.411
CCCc1noc(-c2cc(-c3ccncc3)nc3ccccc23)n1,0.44
CCCCN(CCCC)S(=O)(=O)c1ccc(C(=O)Nc2nnc(-c3ccc(Cl)s3)o2)cc1,.
COc1ccc(C2CC(=O)C3=C(C2)Nc2ccccc2NC3c2ccncc2)cc1OC (stereo unspecified),.
Brc1ccc(CNc2ccc3c(c2)ncn3-c2ccccc2)cc1,0.24
Cc1ccccc1OCC(=O)Nc1c(C(=O)c2ccc(Br)cc2)oc2ccccc12,.
CCCn1c(=N)n(CC(O)COc2ccccc2)c2ccccc21 (stereo unspecified),.
O=C1CN(C(=O)c2ccc3c(c2)OCO3)C(c2ccc(F)cc2)c2cc(F)ccc2N1 (stereo unspecified),.
Fc1ccc(-n2cc(-c3ccccc3)c3c(NCc4ccc5c(c4)OCO5)ncnc32)cc1,.
Cc1ccc2nc(N3CCC(C(=O)NC4CCCCCCC4)CC3)[nH]c2c1,.
CCN(CC)S(=O)(=O)c1ccc(C(=O)Nc2nnc(-c3ccc(Cl)s3)o2)cc1,.
SMILES,CBX7 inh
CC(C)c1ccc2oc(-c3ccc(NC(=O)c4ccccc4F)cc3)nc2c1,.
c1cncc(-c2nc3ccccc3[nH]2)c1,.
CCN1CCN(C(c2cccs2)C(C)NC(=O)Cc2ccc(OC)c(OC)c2)CC1 (stereo unspecified),.
CCN1CCN(c2cc(C)c3cc(NC(=O)c4ccc(Br)c(OC)c4)ccc3n2)CC1,.
COc1ccc(N2Cc3cccc(C(=O)Nc4ccccc4OC)c3C2=O)cc1,.
COc1ccc(-c2nc(-c3ccccc3F)[nH]c2-c2ccc(OC)cc2)cc1,0.47
CN(c1ccccc1)S(=O)(=O)c1ccc(C(=O)Nc2nnc(C3CC3)o2)cc1,.
CCc1ccc2oc(-c3cccc(NC(=O)c4ccc(F)cc4)c3)nc2c1,.
COc1cccc(-c2nc(-c3ccsc3)c(-c3ccccc3)[nH]2)c1OC,.
COC(=O)c1ccc2c(c1)N(Cc1ccc(F)cc1)C(=O)c1ccccc1S2=O (stereo unspecified),.
Cc1ccc(-c2nc(NS(=O)(=O)c3ccc(Cl)cc3)sc2C)cc1,.
Cc1cc(=O)[nH]c(SCc2nc3ccccc3n2C)n1,.
OC1(c2ccc3c(c2)c2c4n3CCN(Cc3ccccc3)C4CCC2)CCCC1 (stereo unspecified),0.37
CCCc1cc(C(=O)Nc2ccc(OC)cc2)no1,.
COc1ccccc1C(=O)Nc1c2c(nc3c1CCC3)CCCC2,.
O=C(O)c1ccc(NCc2ccccc2OCc2ccc(F)cc2)cc1,.
Fc1cccc(F)c1-c1noc(-c2cccs2)n1,.
Fc1ccc(Nc2c(-c3ccccn3)nc3ccc(Br)cn23)cc1,.
Cc1ccccc1NC(=O)C1(NC(=O)Cc2nc(N)n[nH]2)CCCCC1,.
O=C1CN(c2nc(-c3ccc(Cl)cc3)cs2)CCN1,.
COCCN(CCOC)S(=O)(=O)c1ccc(C(=O)Nc2nc(-c3ccc(OC)cc3)cs2)cc1,.
O=C1c2ccccc2C(=O)N1CC(O)COCc1ccccc1 (stereo unspecified),.
COc1cc2c(cc1OC)C1C(C(=O)NCc3ccc4c(c3)OCO4)c3ccccc3C(=O)N1CC2 (stereo unspecified),.
O=C(C1=CCN(S(=O)(=O)c2ccc(F)cc2)CC1)N1CCOCC1,.
COc1ccc(-n2nc3c(c2NC(=O)c2ccc(OC(C)C)cc2)CS(=O)(=O)C3)cc1,.
SMILES,CBX7 inh
CC1CN(S(=O)(=O)c2ccc(C(=O)Nc3nnc(-c4ccccc4Cl)o3)cc2)CC(C)O1 (stereo unspecified),0.0411
CCN(Cc1ccccc1)C(=O)c1ccc2c(c1)NC(=O)c1ccccc1S2,.
CCN1C(=O)c2ccccc2S(=O)c2ccc(C(=O)NCCN3CCOCC3)cc21 (stereo unspecified),.
COc1ccc(-c2nnc(NC(=O)c3ccc(S(=O)(=O)N4CC(C)OC(C)C4)cc3)o2)cc1 (stereo unspecified),.
Cc1ccc(S(=O)(=O)N(C)c2cccc3cccnc23)cc1,.
O=C(O)C1CCN(c2nc3ccccc3n2Cc2ccc(F)cc2)CC1,.
Cc1nnc(NC(=O)c2ccc(S(=O)(=O)N3CCCCCC3)cc2)o1,0.002
O=C(Nc1ccc(Cc2ccncc2)cc1)c1ncn[nH]1,0.058
CS(=O)(=O)Nc1ccc(Cl)c2cccnc12,0.00263
CCn1cnc2cc(NCc3cccc(OC)c3OC)ccc21,.
Cc1cc(C)c(C(=O)c2ccc(-c3nnc(-c4ccccc4)o3)cc2)c(C)c1,.
O=C1c2ccccc2C(Nc2cc(Cl)cc(Cl)c2)N1c1cccnc1 (stereo unspecified),.
CCc1cccc(NC(=O)CN2C(=O)CSc3ncccc32)c1,.
Cc1ccc(-c2noc(CCC(=O)Nc3ccc(C)cc3Cl)n2)cc1,.
Cc1ccccc1OCc1nc(C#N)c(N2CCOCC2)o1,.
CCOc1ccc(NC(=O)c2nn(-c3ccc(OCC)cc3)c(=O)c3ccccc23)cc1,.
CCCn1cnc2cc(NCc3ccccc3OCC)ccc21,.
CC1(C)CC(=O)C2=C(C1)N(c1ccc(Cl)cc1)C(=O)CC2c1ccsc1 (stereo unspecified),.
Cc1ccccc1OCc1nc(C#N)c(N2CCCCC2)o1,.
CCC(C)NC(=O)CCc1c(C)nc2cc(-c3ccccc3)nn2c1C (stereo unspecified),.
Clc1ccc(-c2csc(Nc3ccc(Br)cc3)n2)cc1Cl,0.46!
O=C1CN(C(=O)COc2ccccc2)C(c2ccccc2)c2cc(F)ccc2N1 (stereo unspecified),.
COC(=O)CNc1c(-c2ccccn2)nc2ccc(Br)cn12,0.063
COc1cccc(NS(=O)(=O)c2ccc3[nH]cc(C(=O)N(C)Cc4ccccc4)c(=O)c3c2)c1,.
